This note sets out measurements from PubChem BioAssay (NCATS).

The nature of experiment [1]: qHTS assay for measurement of the activity of small molecule inhibitors on Zika virus induced Caspase-3 activity in human astrocytoma cells (AID 1224859). Summed up:
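Readout is luminescence from Caspase-Glo 3/7 added after a 6 h ZIKV infection (2 FFU/cell) of compound-pretreated (1 h) SNB-19 cells; data expressed as % inhibition versus uninfected and infected wells.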
In general terms: In qHTS, concentration-response curves come from the screen itself.

Experiment [2] can be described thus: qHTS assay to identify small molecule inhibitors of chordoma cells - UCH-1 (AID 1259355). Also: nearly all actives have a fitted effect of over 55% in size. Also: potency is read from the fitted curve at half-maximal effect; series mostly up to about 46 µM. Summed up: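 Luminescent ATP read-out (CellTiter-Glo, 30min at room temperature) measured viability of UCH-1 cells exposed for 48hr to test drugs at 15 concentrations, co-dosed with a five-agent combination of auranofin, camptothecin, doxorubicin, rubitecan and topotecan.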

Experiment [3] can be described thus: qHTS assay to identify small molecule inhibitors of chordoma cells - UCH-2 (AID 1259356). Also: potency is read from the fitted curve at half-maximal effect.
The nature of experiment [4]: qHTS assay for measurement of the activity of small molecule inhibitors on Zika virus induced Caspase-3 activity in human iPSC derived neural progenitor cells (hNPCs) (AID 1224857). Also: nearly all actives have a fitted effect of over 65% in size. Summed up: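 Quantitative HTS format: human iPSC neural progenitors, 1 h compound pretreatment, ZIKV 2 FFU/cell for 6 h at 37 C. Percent inhibition derived from luminescent caspase-3/7 signal between uninfected and infected controls.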

Inconclusive results are not listed. Entries that show only a call come without a potency. The source made the active and inactive calls. Calls follow the shape of the dose curve; as a rule, active = well fitted curve in the direction sought with a large enough effect; inconclusive = small, poorly fitted or top-dose-only effect, or another doubt; inactive = no such curve, though single readings can be large; an effect the other way counts as inactive or inconclusive.

Take `CCN(CC)CCOC(=O)C(O)(c1ccccc1)c1ccccc1`: the compound was called inactive in experiment [1]. Besides, the Potency entry in experiment [2] and in experiment [3] was “inactive” throughout.
On to `O=C1NCN(c2ccccc2)C12CCN(CC1COc3ccccc3O1)CC2` (centres undefined), for which the Potency result in experiment [4], in experiment [2] and in experiment [3] was “inactive” in each case. Besides, in experiment [1], the result was inactive.
As to `NN=C(N)N`, the compound was classed as inactive in experiment [1]. For the same compound, the Potency result in experiment [2] and in experiment [3] was “inactive” each time.
In the case of `CN1C(=S)CN=C(c2ccccc2)c2cc(Cl)ccc21`, the call in experiment [1] was inactive. The Potency entry in experiment [2] and in experiment [3] was “inactive” throughout.
Take `CC(C)NCC(O)c1ccccc1Cl` (centres undefined): the outcome in experiment [1] was inactive. Also, the Potency entry in experiment [2] and in experiment [3] was “inactive” each time.
As for `COc1ccc(Cc2nccc3cc(OC)c(OC)cc23)cc1OC`, the call in experiment [1] was inactive. Besides, the Potency result in experiment [2] and in experiment [3] was “inactive” throughout.
Regarding `NP(N)(=O)NC(=O)c1ccc(F)cc1`, in experiment [1], the outcome was inactive. For the same compound, the Potency entry in experiment [2] and in experiment [3] was “inactive” in each case.
For `CC[N+]1(C)CCCC(OC(=O)C(O)(c2ccccc2)c2ccccc2)C1` (centres undefined), the Potency entry in experiment [4], in experiment [2] and in experiment [3] was “inactive” throughout. For the same compound, in experiment [1], the outcome was inactive.
Turning to `CC(C)(C)CC(C)(C)c1ccc(O)cc1`, the outcome in experiment [1] was inactive. For the same compound, the Potency entry in experiment [2] and in experiment [3] was “inactive” each time.
As for `c1ccc2c(c1)OCC(C1=NCCN1)O2` (centres undefined), the call in experiment [1] was inactive. In experiment [2], the Potency was 31600 nM (active).
As for `CC[N+](CC)(CC)CC`, the call in experiment [1] was inactive. The Potency result in experiment [2] and in experiment [3] was “inactive” each time.
For `Nc1ccncc1`, the Potency entry in experiment [4], in experiment [2] and in experiment [3] was “inactive” throughout. For the same compound, the compound was classed as inactive in experiment [1].
Regarding `N#CC(C#N)=Cc1ccc(O)c(O)c1`, the Potency entry in experiment [4], in experiment [2] and in experiment [3] was “inactive” each time. Further, the compound was called inactive in experiment [1].
Regarding `C=CCN1CC[C@]23c4c5ccc(O)c4O[C@H]2C(=O)CC[C@@]3(O)[C@H]1C5`, the compound was called inactive in experiment [1]. Moreover, the Potency result in experiment [2] and in experiment [3] was “inactive” throughout.
As for `CC(C)(N)Cc1ccc(Cl)cc1`, the Potency entry in experiment [4], in experiment [2] and in experiment [3] was “inactive” each time. In addition, the result in experiment [1] was inactive.
With `Oc1cccc2cccnc12`, the call in experiment [1] was inactive. Moreover, the Potency result in experiment [2] and in experiment [3] was “inactive” throughout.
Regarding `NCCc1cc(O)c(O)cc1O`, the outcome in experiment [1] was inactive. The Potency result in experiment [2] and in experiment [3] was “inactive” each time.
As for `Clc1ccc(COC(Cn2ccnc2)c2ccc(Cl)cc2Cl)cc1` (centres undefined), the Potency entry in experiment [4], in experiment [2] and in experiment [3] was “inactive” each time. For the same compound, in experiment [1], the compound was classed as inactive.
As for `Cc1ccc2c(c1)C1CN(C)CCC1N2` (centres undefined), the compound was classed as inactive in experiment [1]. Also, the Potency entry in experiment [2] and in experiment [3] was “inactive” throughout.
As to `C[C@H]1O[C@@H](O[C@H]2[C@@H](O)C[C@H](O[C@H]3[C@@H](O)C[C@H](O[C@H]4CC[C@@]5(C)[C@H](CC[C@@H]6[C@@H]5CC[C@]5(C)[C@@H](C7=CC(=O)OC7)CC[C@]65O)C4)O[C@@H]3C)O[C@@H]2C)C[C@H](O)[C@@H]1O`, the Potency result in experiment [4] was “inactive”. For the same compound, the compound was classed as inactive in experiment [1]. Also, the Potency was 112 nM (active) in experiment [2] and 46.1 nM (active) in experiment [3].
Take `Clc1cccc(N2CCNCC2)c1`: the Potency entry in experiment [4], in experiment [2] and in experiment [3] was “inactive” each time. Further, the result in experiment [1] was inactive.
On to `CC(=O)[C@H]1CC[C@H]2[C@@H]3CC[C@H]4C[C@H](O)CC[C@]4(C)[C@H]3C(=O)C[C@]12C`, for which the Potency result in experiment [4], in experiment [2] and in experiment [3] was “inactive” in each case. Further, the compound was called inactive in experiment [1].
For the compound `c1ccc2c(c1)Nc1ccccc1S2`, the Potency result in experiment [4], in experiment [2] and in experiment [3] was “inactive” in each case. Further, in experiment [1], the compound was called inactive.
In the case of `CCCN1CCC[C@@H]2Cc3[nH]ncc3C[C@H]21`, in experiment [1], the outcome was inactive. Besides, in experiment [3], the Potency entry was “inactive”.
In the case of `FC(F)(F)c1cccc(C2=CCN(CCc3ccc4ccccc4c3)CC2)c1`, the result in experiment [1] was inactive. Moreover, the Potency result in experiment [2] and in experiment [3] was “inactive” in each case.
On to `CC1NCCOC1c1ccccc1` (centres undefined), for which the outcome in experiment [1] was inactive. In addition, the Potency entry in experiment [2] and in experiment [3] was “inactive” in each case.
Consider `Cc1cccc(C)c1NC1=NCCCS1`, for which the result in experiment [1] was inactive. Also, the Potency entry in experiment [2] and in experiment [3] was “inactive” in each case.
